# Measurements published in PubChem BioAssay AID1159580 (chemical genetic matrix, 2015).
# The whole screen tested about 5,500 compounds, of which about 2,000 (36%) were called active. Another 18% or so got no clear call; they are omitted. This is one part of the list. Unmarked numbers belong to inactive results. No stated cut-off is given here; in the data, active means normalized growth mostly below about 0.91 (no sharp cut-off); inconclusive means no clear call, values can overlap the other calls; inactive means mostly above about 0.92.
# Experiment: chemical genetic growth profiling, strain panel (AID 1159580);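 further: tested at 20 µM; growth read once vehicle control cultures reached saturation at 30 °C; 1 = growth at the plate median or of vehicle wells; lower values mean less growth of the strain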
# Conditions: S. cerevisiae deletion strains, growth OD
# [1] = locus YAR019C, strain CDC15, active compounds read low
# [2] = locus YBL105C, strain PKC1, active compounds read low
# [3] = locus YBR135W, strain CKS1, active compounds read low
# [4] = locus YBR136W, strain MEC1, active compounds read low
# [5] = locus YBR160W, strain CDC28, active compounds read low
# [6] = locus YDL017W, strain CDC7, active compounds read low
# [7] = locus YDL028C, strain MPS1, active compounds read low
# [8] = locus YDL101C, strain DUN1, active compounds read low
# [9] = locus YDL108W, strain KIN28, active compounds read low
# [10] = locus YDL132W, strain cdc53, active compounds read low
# [11] = locus YDL214C, strain PRR2, active compounds read low
# [12] = locus YDR052C, strain DBF4, active compounds read low
# [13] = locus YDR054C, strain cdc34, active compounds read low
# [14] = locus YDR226W, strain ADK1, active compounds read low
# [15] = locus YDR477W, strain SNF1, active compounds read low
# [16] = locus YER123W, strain YCK3, active compounds read low
# [17] = locus YER133W, strain GLC7, active compounds read low
# [18] = locus YFL009W, strain cdc4, active compounds read low
# [19] = locus YFL029C, strain CAK1, active compounds read low
# [20] = locus YFR003C, strain YPI1, active compounds read low
# [21] = locus YFR019W, strain FAB1, active compounds read low
# [22] = locus YFR028C, strain CDC14, active compounds read low
# [23] = locus YGR040W, strain KSS1, active compounds read low
# [24] = locus YGR052W, strain FMP48, active compounds read low
# [25] = locus YGR092W, strain DBF2, active compounds read low
# [26] = locus YHR030C, strain SLT2, active compounds read low
# [27] = locus YHR079C, strain IRE1, active compounds read low
# [28] = locus YHR082C, strain KSP1, active compounds read low
# [29] = locus YHR205W, strain SCH9, active compounds read low
# [30] = locus YIL147C, strain SLN1, active compounds read low
# [31] = locus YJL095W, strain BCK1, active compounds read low
# [32] = locus YJL128C, strain PBS2, active compounds read low
# [33] = locus YJL157C, strain FAR1, active compounds read low
# [34] = locus YJR016C, strain ILV3, active compounds read low
# [35] = locus YJR066W, strain TOR1 (second series), active compounds read low
# [36] = locus YJR066W, strain TOR1, active compounds read low
# [37] = locus YKL048C, strain ELM1, active compounds read low
# [38] = locus YKL067W, strain YNK1, active compounds read low
# [39] = locus YKL101W, strain HSL1, active compounds read low
# [40] = locus YKL193C, strain SDS22, active compounds read low
# [41] = locus YKL203C, strain TOR2, active compounds read low
# [42] = locus YLR113W, strain HOG1, active compounds read low
# [43] = locus YLR133W, strain CKI1, active compounds read low
# [44] = locus YLR403W, strain SFP1, active compounds read low
# [45] = locus YML070W, strain DAK1, active compounds read low
# [46] = locus YMR001C, strain CDC5, active compounds read low
# [47] = locus YMR205C, strain PFK2 (second series), active compounds read low
# [48] = locus YMR277W, strain FCP1, active compounds read low
# [49] = locus YNL006W, strain LST8, active compounds read low
# [50] = locus YNL020C, strain ARK1, active compounds read low
# [51] = locus YNL161W, strain CBK1, active compounds read low
# [52] = locus YNL183C, strain NPR1, active compounds read low
# [53] = locus YNL207W, strain RIO2, active compounds read low
# [54] = locus YNL222W, strain SSU72, active compounds read low
# [55] = locus YNL307C, strain MCK1 (second series), active compounds read low
# [56] = locus YOL078W, strain AVO1, active compounds read low
# [57] = locus YOL136C, strain PFK27, active compounds read low
# [58] = locus YOR061W, strain CKA2, active compounds read low
# [59] = locus YOR119C, strain RIO1, active compounds read low
# [60] = locus YOR231W, strain MKK1, active compounds read low
# [61] = locus YOR329C, strain SCD5, active compounds read low
# [62] = locus YPL031C, strain PHO85, active compounds read low
# [63] = locus YPL153C, strain RAD53, active compounds read low
# [64] = locus YPL204W, strain HRR25, active compounds read low
# [65] = locus YPL209C, strain IPL1, active compounds read low
# [66] = locus YPL256C, strain CLN2, active compounds read low
# [67] = locus YPR025C, strain CCL1, active compounds read low
# [68] = locus YPR106W, strain ISR1, active compounds read low
# [69] = locus YPR111W, strain DBF20, active compounds read low
# [70] = strain NNK1, active compounds read low
# [71] = strain TSCII, active compounds read low
smiles,measurement,setting,value
N#C/C(=N/Nc1cccc(C(F)(F)F)c1)C(=O)c1csc(-c2cccnc2)n1,normalized growth,[1],0.96
same,normalized growth,[2],0.958
same,normalized growth,[3],0.955
same,normalized growth,[4],0.962
same,normalized growth,[5],0.961
same,normalized growth,[6],0.96
same,normalized growth,[7],0.962
same,normalized growth,[8],0.964
same,normalized growth,[9],0.963
same,normalized growth,[10],0.964
same,normalized growth,[11],0.83
same,normalized growth,[12],0.945
same,normalized growth,[13],0.939
same,normalized growth,[14],0.963
same,normalized growth,[15],0.762
same,normalized growth,[16],0.56 (active)
same,normalized growth,[17],0.883
same,normalized growth,[18],0.96
same,normalized growth,[19],0.955
same,normalized growth,[20],0.961
same,normalized growth,[21],0.364 (active)
same,normalized growth,[22],0.967
same,normalized growth,[23],0.832
same,normalized growth,[24],0.566 (active)
same,normalized growth,[25],0.297 (active)
same,normalized growth,[26],0.115 (active)
same,normalized growth,[27],0.139 (active)
same,normalized growth,[28],0.292 (active)
same,normalized growth,[29],0.75
same,normalized growth,[30],0.96
same,normalized growth,[31],0.232 (active)
same,normalized growth,[32],0.923
same,normalized growth,[33],0.802
same,normalized growth,[34],0.954
same,normalized growth,[35],0.578 (active)
same,normalized growth,[36],0.343 (active)
same,normalized growth,[37],0.632 (active)
same,normalized growth,[38],0.854
same,normalized growth,[39],0.534 (active)
same,normalized growth,[40],0.959
same,normalized growth,[41],0.763
same,normalized growth,[42],0.34 (active)
same,normalized growth,[43],0.711 (active)
same,normalized growth,[44],0.776
same,normalized growth,[45],0.578 (active)
same,normalized growth,[46],0.964
same,normalized growth,[47],0.807
same,normalized growth,[48],0.955
same,normalized growth,[49],0.961
same,normalized growth,[50],0.626 (active)
same,normalized growth,[51],0.956
same,normalized growth,[52],0.46 (active)
same,normalized growth,[53],0.941
same,normalized growth,[54],0.96
same,normalized growth,[55],0.461 (active)
same,normalized growth,[56],0.955
same,normalized growth,[57],0.529 (active)
same,normalized growth,[58],0.85
same,normalized growth,[59],0.838
same,normalized growth,[60],0.198 (active)
same,normalized growth,[61],0.966
same,normalized growth,[62],0.484 (active)
same,normalized growth,[63],0.317 (active)
same,normalized growth,[64],0.464 (active)
same,normalized growth,[65],0.957
same,normalized growth,[66],0.236 (active)
same,normalized growth,[67],0.956
same,normalized growth,[68],0.971
same,normalized growth,[69],0.958
same,normalized growth,[70],0.95
same,normalized growth,[71],0.954
CS/C(Nc1cccc(C(F)(F)F)c1)=C(/C#N)S(=O)(=O)c1ccc(Cl)cc1,normalized growth,[1],0.951
same,normalized growth,[2],0.945
same,normalized growth,[3],0.953
same,normalized growth,[4],0.941
same,normalized growth,[5],0.948
same,normalized growth,[6],0.948
same,normalized growth,[7],0.957
same,normalized growth,[8],0.953
same,normalized growth,[9],0.949
same,normalized growth,[10],0.953
same,normalized growth,[11],0.96
same,normalized growth,[12],0.932
same,normalized growth,[13],0.946
same,normalized growth,[14],0.931
same,normalized growth,[15],0.963
same,normalized growth,[16],0.941
same,normalized growth,[17],0.971
same,normalized growth,[18],0.942
same,normalized growth,[19],0.934
same,normalized growth,[20],0.944
same,normalized growth,[21],0.957
same,normalized growth,[22],0.948
same,normalized growth,[23],0.947
same,normalized growth,[24],0.943
same,normalized growth,[25],0.937
same,normalized growth,[26],0.996
same,normalized growth,[27],0.987
same,normalized growth,[28],1.01
same,normalized growth,[29],0.914
same,normalized growth,[30],0.953
same,normalized growth,[31],0.916
same,normalized growth,[32],0.935
same,normalized growth,[33],0.954
same,normalized growth,[34],0.944
same,normalized growth,[35],0.95
same,normalized growth,[36],0.988
same,normalized growth,[37],0.946
same,normalized growth,[38],0.972
same,normalized growth,[39],0.954
same,normalized growth,[40],0.951
same,normalized growth,[41],1
same,normalized growth,[42],0.882
same,normalized growth,[43],0.945
same,normalized growth,[44],0.925
same,normalized growth,[45],0.962
same,normalized growth,[46],0.948
same,normalized growth,[47],0.978
same,normalized growth,[48],0.956
same,normalized growth,[49],0.958
same,normalized growth,[50],0.943
same,normalized growth,[51],0.94
same,normalized growth,[52],0.992
same,normalized growth,[53],0.936
same,normalized growth,[54],0.957
same,normalized growth,[55],0.926
same,normalized growth,[56],0.951
same,normalized growth,[57],0.915
same,normalized growth,[58],0.985
same,normalized growth,[59],1.01
same,normalized growth,[60],0.94
same,normalized growth,[61],0.951
same,normalized growth,[62],0.956
same,normalized growth,[63],0.973
same,normalized growth,[64],0.911
same,normalized growth,[65],0.943
same,normalized growth,[66],0.981
same,normalized growth,[67],0.946
same,normalized growth,[68],0.954
same,normalized growth,[69],0.949
same,normalized growth,[70],0.947
same,normalized growth,[71],0.942
